The source made the active and inactive calls.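 How the source made its calls, unless noted: active means inhibition above 20% together with a positive visual image hit; inconclusive means visual image hit but inhibition not above 20%; inactive means no visual image hit.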
Columns and labels:
[1] = inhibitors of TNFa-induced NFkB p65 translocation, primary screen, imaging, HUVEC, MLSMR starter and 10KST1 sets (AID 438); settings: HUVEC TNFa-induced p65 nuclear translocation; cell count: measured here: nuclei count (cytotoxicity indicator), at 2.08 µM; inhibition: at 2 µM, stronger effect = higher value, 0% TNFa-plus-vehicle, 100% no-TNFa wells;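 further: compound added about 3h40 before a 20 min TNFalpha stimulation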;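 on inhibition: signal is the nuclear over cytoplasmic p65 intensity ratio per well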
[2] = reduction of polyQ htt aggregates in cells – imaging, exon1htt(103Q)mCFP cells, high-content imaging, primary screen (AID 483;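 active means visual image review flags a hit and inhibition of aggregation exceeds 20%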;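 further: compound exposure lasted 3 days before fixation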;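 on nuclei count: percent of the per-plate median nuclei count of sample wells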); settings: exon1htt(103Q)mCFP cell line, aggregate imaging, at 2 µM; inhibition of aggregation: stronger effect = higher value; nuclei count: measured here: cell count, toxicity
[3] = endothelial E-selectin expression blockers – imaging, HUVEC, immunofluorescence, MLSMR starter and 10KST1 sets, primary screen (AID 487;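 active means visually confirmed hit in the image check and inhibition above 20%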;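 on inhibition: signal is fraction of cell area covered by stained E-selectin grains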;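 on nuclei count: 100% = median nuclei count of all wells on the same plate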); settings: HUVEC TNFalpha-induced E-selectin immunofluorescence imaging, at 2 µM; inhibition: stronger effect = higher value; nuclei count: measured here: cell number, toxicity
[4] = target: Voltage-gated potassium channel subunit beta-2 (Rattus norvegicus) (UniProt P62483); test: inhibitors of rat Kvbeta2 reductase activity – biochemical, NADPH fluorescence, primary screen (AID 622;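 active means fluorescence slope higher than the sample average by over 3 SD, cut at about -0.22 in these data, passing the limit was not always enough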;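 further: slope of raw intensity against log time taken from 70 to 1610 s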); settings: recombinant KvBeta, 4-cyanobenzaldehyde reduction, at 10 µM, stronger effect = higher value
Voltage-gated potassium channel subunit beta-2 (Rattus norvegicus), sequence (P62483 whole entry, looked up): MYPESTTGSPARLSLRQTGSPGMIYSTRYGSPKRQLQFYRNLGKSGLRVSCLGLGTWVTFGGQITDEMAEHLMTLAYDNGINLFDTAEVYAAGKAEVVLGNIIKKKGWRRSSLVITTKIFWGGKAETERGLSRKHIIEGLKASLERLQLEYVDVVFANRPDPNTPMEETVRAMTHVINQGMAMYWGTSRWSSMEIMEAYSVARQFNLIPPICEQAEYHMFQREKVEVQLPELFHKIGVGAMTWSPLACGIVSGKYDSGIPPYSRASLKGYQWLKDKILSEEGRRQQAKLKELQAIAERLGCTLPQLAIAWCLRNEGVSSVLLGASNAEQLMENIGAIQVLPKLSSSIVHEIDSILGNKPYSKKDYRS

[5] = target: Voltage-gated potassium channel subunit beta-2 (Rattus norvegicus) (UniProt P62483); test: enhancers of rat Kvbeta2 NADPH turnover – biochemical, NADPH fluorescence, primary screen (AID 623;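 active means NADPH fluorescence slope more negative than the mean of all samples by about 3 SD, 99.7% confidence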;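 further: fluorescence intensity change per second fitted from 20 to 320 s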); settings: Recombinant KvBeta, NADPH fluorescence decrease slope, 10 min; at 10 µM; stronger effect = lower value
[6] = target: Alpha-2C adrenergic receptor (Homo sapiens) (UniProt P18825); test: compounds altering alpha2C-coupled GIRK flux – cell-based, HEK293 alpha2C/GIRK1/2, thallium flux, primary screen (AID 624;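 active means fluorescence slope after compound addition differing from the mean of all screened samples at 99.7% confidence, in either direction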;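 further: slope of fluorescence ratio to pre-addition baseline per second over 15 to 24 s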); settings: thallium flux BTC fluorescence, at 10 µM, actives lie on both sides
Alpha-2C adrenergic receptor (Homo sapiens), sequence (P18825 whole entry, looked up): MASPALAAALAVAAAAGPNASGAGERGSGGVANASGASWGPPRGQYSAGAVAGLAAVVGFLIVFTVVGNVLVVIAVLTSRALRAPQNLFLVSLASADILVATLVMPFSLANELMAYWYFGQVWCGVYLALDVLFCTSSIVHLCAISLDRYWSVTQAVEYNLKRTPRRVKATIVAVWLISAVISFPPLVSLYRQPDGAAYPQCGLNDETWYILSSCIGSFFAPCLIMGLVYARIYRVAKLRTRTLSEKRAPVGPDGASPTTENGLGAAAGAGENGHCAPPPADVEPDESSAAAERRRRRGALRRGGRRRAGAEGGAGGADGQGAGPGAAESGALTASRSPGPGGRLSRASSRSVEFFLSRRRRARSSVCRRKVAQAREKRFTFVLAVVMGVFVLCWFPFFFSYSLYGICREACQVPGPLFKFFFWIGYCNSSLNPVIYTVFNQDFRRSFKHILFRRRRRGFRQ

[7] = blockers of RIG-like receptor reporter activation – cell-based, Sendai virus stimulus, luciferase, 10K MLSCN set, TLR/RLR signaling modifier project, primary screen (AID 602276;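 active means inhibition at or above 50% at 10 µM; inactive means inhibition below 50%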;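 further: firefly luciferase from ISG56 promoter only with Renilla not read in this screen; 0% = Sendai virus plus DMSO and 100% = medium plus DMSO without virus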); settings: HEK293 RL24 IRF3 luciferase reporter, at 10 µM, stronger effect = higher value
[8] = TLR3 IRF3 reporter activation blockers – cell-based, poly I:C stimulus, luciferase, 10K MLSCN set, primary screen (AID 602277;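 active means inhibition of the reporter signal at or above 50%; inactive means inhibition below 50%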); settings: HEK293-TLR3 RL24 IRF3 luciferase reporter, at 10 µM, stronger effect = higher value

Compound | cell count [1] | inhibition [1] | inhibition of aggregation [2] | nuclei count [2] [%] | inhibition [3] | nuclei count [3] [%] | fluorescence slope [4] | NADPH fluorescence slope [5] | slope [6] | inhibition [7] | inhibition [8]
CN1CCN(Cc2nc3c(c(=O)[nH]c(=O)n3C)n2CCc2ccccc2)CC1 | 632 | 7.4% (inactive) | 6.7% (inactive) | 99.2 | -34.7% (inactive) | 119 | -0.436 (inactive) | -1.6e-05 (inactive) | 0.00646 (inactive) | 3.33% (inactive) | 39.3% (inactive)
COC(=O)c1nnn(-c2ccccc2)c1N | 314 | 10.6% (inactive) | 19% (inactive) | 92 | -13.3% (inactive) | 117 | -0.506 (inactive) | -2.7e-05 (inactive) | 0.00571 (inactive) | 6.82% (inactive) | 11.8% (inactive)
CCN(CC)C(=O)Cn1c(=O)n(Cc2ccccc2Cl)c2c1c(=O)n(C)c(=O)n2C | 678 | -6.4% (inactive) | 21.9% (inactive) | 94.3 | 49% (inactive) | 85.7 | -0.45 (inactive) | 3.6e-05 (inactive) | 0.00765 (inactive) | 2.5% (inactive) | 10.3% (inactive)
COc1ccc(C2CC(c3cccs3)n3nc(N)nc3N2)cc1 (stereo not drawn) | 619 | -6.3% (inactive) | 7.8% (inactive) | 122 | -38.1% (inactive) | 118 | -0.533 (inactive) | -1.5e-05 (inactive) | 0.00849 (inactive) | -3.14% (inactive) | -18.2% (inactive)
CS(=O)(=O)N(Cc1ccco1)CC(O)Cn1c2ccccc2c2ccccc21 (stereo not drawn) | 314 | 3.3% (inactive) | 3.9% (inactive) | 103 | -16.4% (inactive) | 97.9 | -0.388 (inactive) | 1.5e-05 (inactive) | 0.00353 (inactive) | 13.7% (inactive) | 35.1% (inactive)
O=C(C1CCC(N2C(=O)C3CC=CCC3C2=O)CC1)N1CCCCC1 (stereo not drawn) | 257 | 22.4% (active) | 7.8% (inactive) | 80.1 | 23.7% (inactive) | 97.6 | -0.356 (inactive) | -5.2e-05 (inactive) | 0.00567 (inactive) | 5.96% (inactive) | 27.2% (inactive)
Cc1cc(=O)n2nc(-c3ccccc3)sc2n1 | 563 | -1.1% (inactive) | -4.1% (inactive) | 106 | -70.5% (inactive) | 108 | -0.421 (inactive) | -9.5e-06 (inactive) | 0.00585 (inactive) | -17.6% (inactive) | -64.6% (inactive)
CCOC(=O)NC1(NCc2ccccc2)Oc2ccccc2O1 | 606 | -12.3% (inactive) | 9.6% (inactive) | 95 | -140% (inactive) | 129 | -0.509 (inactive) | 9e-05 (inactive) | 0.00513 (inactive) | -5.13% (inactive) | -21.2% (inactive)
CCOC(=O)C1C2C=CC3(CN(c4cccc(Cl)c4)C(=O)C13)O2 (stereo not drawn) | 656 | -0.3% (inactive) | 8.1% (inactive) | 105 | -11.3% (inactive) | 110 | -0.398 (inactive) | 9e-06 (inactive) | 0.0053 (inactive) | 13.2% (inactive) | 44.5% (inactive)
CCCCNC(=O)OCCNC(=O)NC | 314 | 2.9% (inactive) | -7.8% (inactive) | 100 | -62.2% (inactive) | 107 | -0.317 (inactive) | -2.2e-05 (inactive) | 0.00519 (inactive) | 7.22% (inactive) | 2.44% (inactive)
O=C(NCc1ccccc1)c1ccc(OC2CSC2)cc1 | 655 | -30.1% (inactive) | 9.3% (inactive) | 97.9 | -45.7% (inactive) | 108 | -0.486 (inactive) | -4.6e-05 (inactive) | 0.00606 (inactive) | -8.59% (inactive) | -14.1% (inactive)
O=C(O)CC(NC(=O)c1ccccc1NC(=O)c1ccccc1)C(=O)O (stereo not drawn) | 284 | -0.3% (inactive) | 8.8% (inactive) | 111 | 22.6% (inactive) | 90 | -0.403 (inactive) | 1.9e-05 (inactive) | 0.00592 (inactive) | -6.91% (inactive) | -15.2% (inactive)
CCC1(NC(C)=O)CC2CC1CC2NC(C)=O (stereo not drawn) | 340 | -1.4% (inactive) | -4.3% (inactive) | 100 | -37.4% (inactive) | 103 | -0.614 (inactive) | -1.3e-05 (inactive) | 0.00321 (inactive) | 1.63% (inactive) | 3.3% (inactive)

From PubChem BioAssay
